Most compounds without a hit are left out; they make up all but 11% or so of the library.
USP30 block: inhibitors of human USP30 deubiquitinase | Ubiquitin carboxyl-terminal hydrolase 30 (Homo sapiens), Q70CQ3 | purified USP30, Ub-rhodamine cleavage fluorescence | inhibition, % at 25 µM | 47,000 tested, 5.3% active | AID 1645860, 2021
Target sequence (Q70CQ3 whole entry, looked up): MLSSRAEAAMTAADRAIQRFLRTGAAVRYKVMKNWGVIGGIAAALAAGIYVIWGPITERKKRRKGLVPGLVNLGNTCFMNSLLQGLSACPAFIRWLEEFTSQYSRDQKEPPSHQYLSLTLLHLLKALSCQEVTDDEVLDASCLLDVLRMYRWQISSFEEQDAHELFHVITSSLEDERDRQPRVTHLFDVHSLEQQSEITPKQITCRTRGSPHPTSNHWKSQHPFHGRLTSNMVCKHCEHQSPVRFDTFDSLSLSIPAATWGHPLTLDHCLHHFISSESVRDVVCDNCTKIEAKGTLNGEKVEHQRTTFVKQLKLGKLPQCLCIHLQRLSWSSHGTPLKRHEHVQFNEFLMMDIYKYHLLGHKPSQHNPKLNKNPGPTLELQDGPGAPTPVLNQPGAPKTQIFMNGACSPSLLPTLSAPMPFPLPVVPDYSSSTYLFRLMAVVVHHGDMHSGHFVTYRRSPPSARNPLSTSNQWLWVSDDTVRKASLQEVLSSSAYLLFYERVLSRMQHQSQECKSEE
USP17 block: inhibitors of human USP17 deubiquitinase | Ubiquitin carboxyl-terminal hydrolase 17-like protein 5 (Homo sapiens), A8MUK1 | purified USP17, Ub-rhodamine cleavage fluorescence, 3 h | inhibition, % at 50 µM | 47,000 tested, 6.5% active
USP28 inh: inhibitors of human USP28 deubiquitinase | inhibition, % at 25 µM | 47,000 tested, 3% active | purified USP28, Ub-rhodamine cleavage fluorescence, 30 min | Ubiquitin carboxyl-terminal hydrolase 28 (Homo sapiens), Q96RU2
Of the large screens only hits and unclear results are named; the others gave an inactive call. Cut-off read from the data, not from the text of the source: active = inhibition above about 30%; inactive = the rest.

NC(=O)c1cccc(NC(=O)c2cc(Cl)c3c(c2)OCO3)c1	USP28 inh 48
O=c1c2ccccc2oc2nc(-c3cccs3)n(-c3ccccc3)c(=O)c12	USP30 block 32.8, USP17 block 57.5
O=C(NCC1CCCO1)c1cn(Cc2ccccc2)nc1-c1cccnc1 (stereo unspecified)	none
CCc1cc(C(=O)Nc2ccc(C3CCc4nncn4C3)cc2)on1 (stereo unspecified)	USP28 inh 34
C/C=C/C(=O)c1c(OC)cc(=O)oc1C	none
CC(C)(C)OC(=O)N[C@@H](Cc1ccccc1)C(=O)NCC1CCC(C(=O)O)CC1 (stereo partly specified)	none
Cc1nn(C)c2c1[C@@H](c1ccc(F)cc1)[C@H](NC(=O)c1ccccc1)C(=O)N2	USP28 inh 80
COc1ccc(NC(=O)c2ccc(CN(c3ccc(C)c(C)c3)S(C)(=O)=O)cc2)cc1	none
Cc1ccccc1NC(=O)Cn1ccc2ccn(Cc3ccccc3)c2c1=O	none
COC(=O)c1ccccc1NC(=O)Cn1c(=O)n(Cc2ccc(C(=O)NCc3ccco3)cc2)c(=O)c2ccccc21	none
Cc1nc(NC(=O)Cn2cncn2)sc1Cc1cccc(F)c1	none
Cc1ncccc1C(=O)N1CCC(O)(Cn2ccc3ccncc32)CC1	none (no result: USP17 block)
O=C(Nc1ccc(-c2cn3ccsc3n2)cc1)c1ccccc1Br	USP30 block 37
O=C(COC(=O)c1cc2ccccc2cc1O)Nc1ccc(N2CCOCC2)cc1	none
O=C(CCCn1c(=O)c2cc(Cl)ccc2n(CC(=O)Nc2cccc(F)c2)c1=O)NCc1ccco1	none
COc1ccccc1-c1cc(NC(C)=O)c2ncc(-c3ccc(S(C)(=O)=O)cc3)n2c1	USP17 block 39
COc1ccc(S(=O)(=O)NC2CCN(c3ccccc3)C2=O)cc1 (stereo unspecified)	none
O=C(Cn1nc2c3c4c(sc3ncn2c1=O)CCCCC4)Nc1ccc(Cl)cc1F	USP17 block 70
O=C(N[C@@H]1CC[C@@H](Oc2cccc(F)c2)[C@@H](O)[C@@H]1O)c1cscn1	none
Cc1c(C(=O)N2CCCCC2)cnn1-c1ccc(-c2nc(C3CC3)no2)cn1	none
Cc1ccc(Cn2cc(-c3noc(-c4ccncc4)n3)nn2)cc1	USP17 block 79.1
O=S(=O)(Nc1nc(-c2ccco2)c(-c2ccco2)s1)c1ccc(F)cc1F	none
CC(C)c1ccc(N2CCN(Cc3ccc(F)cc3)C2=O)cc1	USP28 inh 31
Cc1ccc(NC(=O)Cn2c(=O)n(Cc3ccncc3)c(=O)c3ncccc32)cc1Cl	none
Cc1nnc(NC(=O)C2CCN(c3ccc(S(N)(=O)=O)cc3[N+](=O)[O-])CC2)o1	USP17 block 73, USP28 inh 66
Cc1ccc2c(COC(=O)c3ccc4c(c3)OCO4)cc(=O)oc2c1C	none
Cc1ccc2ncc(NC(=O)c3ccccc3C)c(=O)n2c1	none
O=C1CC(C(=O)Nc2cccc(Br)c2)c2ccc(F)cc2N1 (stereo unspecified)	USP28 inh 38.8
O=C(Nc1cnn(-c2ncc(N3CCCCC3)cn2)c1)c1ccncc1	none
CC(C)c1cc(C2CCCN2C(=O)Cc2ccccc2Cl)no1 (stereo unspecified)	none
Cc1cccc(CNC(=O)C2CCCN(S(=O)(=O)Cc3ccccc3Cl)C2)c1 (stereo unspecified)	USP30 block 39
O=C(NCc1ccc2c(c1)OCO2)c1cc(-c2cc(Cl)ccc2O)n[nH]1	USP30 block 77.3
CCN1CCN(c2ccc(C(=O)OC)cc2NC(=O)Cc2ccccc2)CC1	none
O=C(Nc1nc2ccccc2s1)c1nnn(-c2ccccc2)n1	none
O=C1CC(C(=O)Nc2cccc(Cl)c2)c2ccc(F)cc2N1 (stereo unspecified)	none
CC1=C(C(=O)NCc2ccccc2)C(c2ccc(C#N)cc2)n2ncnc2N1 (stereo unspecified)	none (no result: USP30 block, USP28 inh)
CC(Cc1ccco1)NC(=O)c1nnc(-c2ccc(S(=O)(=O)N3CCOCC3)cc2)o1 (stereo unspecified)	none
Cc1cccc(C(=O)Nc2cccc(SC(C(=O)Nc3ccc(Cl)c(C(=O)O)c3)c3ccccc3)c2)c1 (stereo unspecified)	USP30 block 47.4, USP17 block 80.4, USP28 inh 44.3
Cc1cc(F)ccc1NC(=O)CCc1c(C)nn(-c2cc(N3CCOCC3)ncn2)c1C	none
COCCCn1c(C(=O)N2CCC(C)CC2)cc2c(=O)n3cccc(C)c3nc21	none
CC1CCc2noc(C3CCN(C(=O)CCn4cncn4)CC3)c2C1 (stereo unspecified)	none
COc1cc2c(cc1OC)CN(C(=O)CCS(=O)(=O)c1ccc(Cl)cc1)CC2	USP17 block 32
O=C(NCCc1ccccc1)c1cc2ccccc2c(=O)s1	USP17 block 73 (no result: USP30 block, USP28 inh)
Cc1ccc(-n2c(N)c(C(=O)NCCc3ccccc3F)c3nc4ccccc4nc32)cc1	none
O=C(NC1CCCCC1)C1CN(S(=O)(=O)c2ccc(F)c(F)c2)CC12CCOCC2 (stereo unspecified)	none
Cn1c(=O)c(C(CO)CCO)nc2c(OCc3ccccc3)nc(N)nc21 (stereo unspecified)	none
CC(C)C(=O)N1CCN(S(=O)(=O)Cc2ccccc2)CC2(CNC(=O)C2)C1 (stereo unspecified)	none
COc1ccc(-c2ocnc2C(=O)Nc2ccccc2F)cc1OC	USP30 block 81, USP17 block 76
O=C(Nc1ccc(F)cc1)C1CCCN(S(=O)(=O)N2CCCCCC2)C1 (stereo unspecified)	none
Cc1ccc(NC(=O)CCCN2C(=O)c3cccnc3Sc3ccccc32)cc1	none
O=C(COc1ccc(-c2ccccc2)cc1)c1ccc(-c2ccccc2)cc1	none
O=S1(=O)C[C@H](NCc2ccccc2)[C@@H](S(=O)(=O)c2ccc(F)cc2)C1	none
Cc1cccc(-c2noc(CNC(=O)Nc3cccc(Cl)c3)n2)c1	none
Cc1nn(-c2ccccc2)c2c1c(C)c(CCC(=O)NCc1ccc(F)cc1)c(=O)n2C	USP17 block 36.6
Cc1noc(C)c1CN1CCN(C(=O)NC2CCCC2)CC1	none
CC(=O)c1cccc(NC(=O)c2ccc3c(c2)CCN3C(=O)C2CC2)c1	none
O=C(NCc1ccncc1)c1nc(-c2ccc3[nH]ccc3c2)no1	none
Cc1nnc(SCC(=O)Nc2ccc3[nH]c(=O)[nH]c3c2)n1Cc1ccccc1	USP17 block 42
Cc1cccn2c(=O)c3cc(C(=O)Nc4ccc5c(c4)OCCO5)n(Cc4ccccc4)c3nc12	none
CCN1CCN(c2cc(-c3ccncc3)[nH]n2)CC1	none
O=[N+]([O-])c1cccc(-c2nnc(-c3ccccn3)o2)c1	none

Screens as filed in PubChem.
